# According to PubChem BioAssay (NCATS):
# Records with an inconclusive call do not appear. Unmarked numbers belong to inactive results. Activity calls are given as the source filed them. Calls follow the shape of the dose curve; as a rule, active = well fitted inhibition curve with a large enough effect; inconclusive = small, poorly fitted or top-dose-only effect; inactive = flat fitted curve, though single readings scatter. *1 amine or outer side, *2 acyl side, *3 side chain or, on linkers, in order; H or OH if unused. Where a SMILES comes first, the peptide text is derived from it. [ ]: non-standard residue; d: D form. X4 = CC(C)=CCc1cc(C(O)C(N[*:1])C(=O)[*:2])ccc1O
# Columns and labels:
# Test in all cases: Cytotoxic Profiling of Annotated Libraries Using Quantitative High-Throughput Screening (AID 1296008); also: nearly all actives have a fitted effect of over 60% in size
# Conditions in all cases: Five cell lines viability, CellTiter-Glo ATP luminescence, 48-72 h; max response: active compounds read low
# [1] = test system: HEK293
# Procedure, shortened: (§1)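 Cells exposed to compounds for 48 or 72 hr at 37 degrees Celsius. Viability read as ATP-coupled luminescence with CellTiter-Glo after 10 min at room temperature.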
# [2] = test system: HaCat
# Procedure, shortened: as §1
# [3] = test system: KB-3-1
# Procedure, shortened: as §1
# % is scaled to controls: 0 for no effect and ±100 for the full control effect; potency is read from the fitted curve at half-maximal effect.
compound,measurement,setting,value
NC1(C(=O)NC(CCO)c2ccc(Cl)cc2)CCN(c2ncnc3[nH]ccc23)CC1 (stereo not given),Potency,[1],1.03 µM (active)
same,max response,[2],-41.5%
same,max response,[3],-13.8%
O=C(c1cn(Cc2cncn2Cc2ccc(Br)cc2)cc1-c1cccc2ccccc12)N1CCOCC1,Potency,[1],0.58 µM (active)
same,Potency,[2],5.8 µM (active)
same,Potency,[3],11.6 µM (active)
CC(C)=CCc1cc(C(O)C2NC(=O)CNC(=O)C(Cc3c[nH]c4ccccc34)NC(=O)C3CCCN3C(=O)CNC(=O)C(C(C)C)NC(=O)CNC2=O)ccc1O (stereo not given) (cyclo(G[X4]GVGPW); configuration not given here),max response,[1],-8.38%
same,max response,[2],-16.9%
same,max response,[3],5.04%
CC(=O)OC1CC2C3(C)CCC(OC(=O)CC(=O)O)C(C)(C)C3CCC2(C)C2(C)CCC(C3(C)CCC(=O)O3)C12 (stereo not given),outcome,[1],inactive
same,max response,[2],3.4%
same,outcome,[3],inactive
CC1OC(OC2C(C)OC(OC3C(O)C(CO)OC(O[C@H]4CC[C@@]5(C)C(CC[C@]6(C)C5CC=C5C7[C@@H](C)[C@H](C)CC[C@]7(C(=O)O)CC[C@]56C(=O)O)C4(C)C)C3O)C(O)C2O)C(O)C(O)C1O (stereo not given in full),max response,[1],-6.08%
same,outcome,[2],inactive
same,max response,[3],9.21%
COc1c2cc(c(O)c1OC)-c1cc(ccc1O)CCC(O)CCCC2 (stereo not given),max response,[1],1.1%
same,outcome,[2],inactive
same,outcome,[3],inactive
CC(C)=CCC/C(C)=C/Cc1ccc(O)c(C2OC(=O)c3cc(C(=O)O)cc(O)c32)c1O (stereo not given),max response,[1],0.876%
same,max response,[2],-20.9%
same,max response,[3],-2.57%
CC1=CC(=O)[C@]2(O[C@@H]3O[C@@H](C)[C@H](O)[C@@H](O)[C@H]3OC(=O)/C=C/c3ccccc3)C=CO[C@@H](O[C@@H]3O[C@H](CO)[C@@H](O)[C@H](O)[C@H]3O)[C@H]12,max response,[1],-1.41%
same,outcome,[2],inactive
same,max response,[3],8.78%
CC1=CC(=O)CC(C)(C)[C@H]1/C=C/C(CO)O[C@@H]1O[C@H](CO)[C@@H](O)[C@H](O)[C@H]1O (stereo not given in full),max response,[1],-4.12%
same,outcome,[2],inactive
same,outcome,[3],inactive
CC(=O)OC1C(O)CC2(C)C(CCC(C)C23Cc2c(O)cc(CO)c(C=O)c2O3)C1(C)C (stereo not given),max response,[1],-11.5%
same,max response,[2],-3.73%
same,max response,[3],6.45%
Nc1nc2c(c(N3CCNCC3)n1)CCC1=C2[C@@H]2CCCC[C@@H]2O1,Potency,[1],18.4 µM (active)
same,outcome,[2],inactive
same,max response,[3],-5.74%
CC(C)=C/C=C\[C@H](C)[C@H]1CC[C@]2(C)C[C@@H]3C(C)=CC(=O)C3/C(CO)=C\C[C@@H]12 (stereo not given in full),max response,[1],-20.2%
same,outcome,[2],inactive
same,outcome,[3],inactive
Oc1ccc2nc(CN3CCC(Cc4ccccc4F)CC3)[nH]c2c1,max response,[1],-10.9%
same,outcome,[2],inactive
same,max response,[3],-7.21%
CC(=O)O[C@@H]1CC(C)=C2[C@H]1[C@H](C)CC[C@H]2/C=C(\C)C(=O)O,max response,[1],-2.45%
same,max response,[2],-15.4%
same,max response,[3],7.61%
Cc1ccc(N)cc1O,Potency,[1],43.3 µM (active)
same,outcome,[2],inactive
same,max response,[3],-6.12%
CC(=O)N[C@H]1[C@H](O[C@H]2CC[C@@]3(C)C(CC[C@]4(C)C3CC=C3C5CC(C)(C)CC[C@]5(C(=O)O)[C@H](O)C[C@]34C)C2(C)C)O[C@H](CO[C@@H]2OC[C@H](O)[C@H](O)[C@H]2O[C@@H]2OC[C@@H](O)[C@H](O)[C@H]2O)[C@@H](O)[C@@H]1O (stereo not given in full),max response,[1],-1.2%
same,max response,[2],-6.42%
same,max response,[3],4.32%
O=C1CCC(c2ccccc2)(C2CCN(Cc3ccc(I)cc3)CC2)C(=O)N1 (stereo not given),Potency,[1],18.4 µM (active)
same,max response,[2],-3.49%
same,max response,[3],-7.17%
CC(=O)O[C@H]1CC[C@@]2(C)C(CC[C@@H](C)[C@]23Cc2c(O)cc4c(c2O3)CN([C@@H](CCC(=O)O)C(=O)O)C4=O)C1(C)C (stereo not given in full),max response,[1],-7.36%
same,outcome,[2],inactive
same,outcome,[3],inactive
CCN(CC)Cc1ccc(C(=O)N(CCc2ccccc2OC)[C@@H]2CCNC2)cc1,Potency,[1],5.63 µM (active)
same,max response,[2],-4.71%
same,Potency,[3],3.99 µM (active)
O=C(COc1cccc2c(=O)[nH]ccc12)c1ccccc1,max response,[1],-5.18%
same,max response,[2],-15.5%
same,max response,[3],7.28%
COC(=O)C1=CO[C@@H](O[C@@H]2O[C@H](CO)[C@@H](O)[C@H](O)[C@H]2O)[C@@H]2[C@@](C)(O)[C@@H](OC(=O)/C=C/c3ccc(O)cc3)C[C@]12O,max response,[1],3.54%
same,max response,[2],1.25%
same,max response,[3],0.0331%
O=[N+]([O-])c1cccc2[nH]c(CNc3nc(N4CCOCC4)nc4c3ncn4-c3ccsc3)nc12,Potency,[1],0.058 µM (active)
same,Potency,[2],0.461 µM (active)
same,Potency,[3],0.164 µM (active)
COC1C(CO)OC(n2cnc3c(=O)[nH]cnc32)C1O (stereo not given),max response,[1],0.852%
same,max response,[2],-1.42%
same,max response,[3],2.15%
CC1(C)C=CN2C(=O)C3=CCCN3C(=O)[C@@H]2C[C@@]12Nc1ccccc1C2=O,max response,[1],-9.52%
same,max response,[2],-4.92%
same,outcome,[3],inactive
Cc1cccc(/C=N/Nc2cc(N3CCOCC3)n3nc(-c4ccncc4)cc3n2)c1,Potency,[1],5.8 µM (active)
same,max response,[3],-17.8%
CC(C)(C#N)c1ccc(N2C(=O)OCc3cnc4ccc(-c5cnc6ccccc6c5)cc4c32)cc1,Potency,[1],7.31 µM (active)
same,Potency,[3],6.51 µM (active)
CC(C)c1cc(CNc2nc(Nc3cc(C4CC4)[nH]n3)cc(N3CCN(C)CC3)n2)on1,Potency,[1],1.3 µM (active)
same,Potency,[2],2.31 µM (active)
same,Potency,[3],0.146 µM (active)
O=C(c1ccccc1)c1ccc2nc(NC(=O)c3csc(C4CCN(c5ncnc6ccsc56)CC4)n3)[nH]c2c1,Potency,[1],5.17 µM (active)
same,Potency,[3],8.2 µM (active)
CC1(C)CC(=O)C2=C(C1)NC(=S)NC2c1cccc(O)c1 (stereo not given),Potency,[1],1.16 µM (active)
same,Potency,[3],0.82 µM (active)
COC(=O)c1cc(OC)cc(OC)c1C(=O)c1c(OC)cc2c(c1O)C1CCCC(C)(O2)O1 (stereo not given),max response,[1],-5.64%
same,max response,[2],3.65%
same,outcome,[3],inactive
O=C(c1cccc(Cl)c1F)N1CCN(Cc2cccc(Nc3nccs3)n2)CC1,Potency,[1],1.03 µM (active)
same,Potency,[3],1.16 µM (active)
Cc1c(C(=O)Nc2ccc(N3CC(C)OC(C)C3)nc2)cccc1-c1ccc(OC(F)(F)F)cc1 (stereo not given),Potency,[1],9.2 µM (active)
same,max response,[3],-28.5%
C/C=C/C=C/C=C/C(=O)OC1C=C(C=O)C(O)(C(=O)O)C2(C)CCCC(C)(C)C12 (stereo not given),max response,[1],1.26%
same,max response,[3],7.06%
Cc1ccccc1-n1c([C@H](C)Nc2nc(N)nc3nc[nH]c23)nc2cccc(C)c2c1=O,Potency,[1],16.4 µM (active)
same,max response,[3],-12.5%
COC(=O)C1=CO[C@@H](O[C@@H]2O[C@H](CO)[C@@H](O)[C@H](O)[C@H]2O)[C@@H]2C(COC(C)=O)=C[C@H](O)[C@H]12,max response,[1],-2.65%
same,outcome,[2],inactive
same,outcome,[3],inactive
CC(C)c1ccc(CO)cc1O[C@@H]1O[C@H](CO)[C@@H](O)[C@H](O)[C@H]1O,outcome,[1],inactive
same,max response,[2],1.11%
same,outcome,[3],inactive
C=C(C)C(=O)O[C@H]1CC2=CC(C/C(C)=C\[C@H]3OC(=O)C(=C)[C@H]13)OC2=O (stereo not given in full),Potency,[1],4.53 µM (active)
same,Potency,[2],12.8 µM (active)
same,max response,[3],-20.7%
CC(O)c1cc(C(=O)N[C@@H](C)Cn2ccc(-c3ccc(C#N)c(Cl)c3)n2)n[nH]1 (stereo not given in full),Potency,[1],18.4 µM (active)
same,max response,[3],-27.8%
CC1(C)CC(NC(=O)C(=O)Nc2ccc(Br)cc2)CC(C)(C)N1,Potency,[1],4.11 µM (active)
same,Potency,[3],4.61 µM (active)
C[C@@H]1O[C@@H](O[C@H]2[C@H](OC(=O)[C@]34CCC(C)(C)C[C@H]3C3=CCC5[C@@]6(C)C[C@H](O)[C@H](O[C@@H]7O[C@H](CO)[C@@H](O)[C@H](O)[C@H]7O)[C@@](C)(CO)C6[C@H](O)C[C@@]5(C)[C@]3(C)CC4)OC[C@H](O)[C@@H]2O)[C@H](O)[C@H](O)[C@H]1O[C@@H]1OC[C@@H](O)[C@H](O[C@@H]2OC[C@](O)(CO)[C@H]2O)[C@H]1O (stereo not given in full),max response,[1],-1.81%
same,max response,[2],-1.17%
same,max response,[3],3.08%
c1cn2cc(-c3ccc4cn[nH]c4c3)nc(Nc3ccc(N4CCOCC4)cc3)c2n1,Potency,[1],18.4 µM (active)
same,max response,[3],3.1%
CC1(C)CCC(C)(C)c2cc(C3(c4ccc(C(=O)O)cc4)OCCO3)ccc21,max response,[1],-82.5%
same,outcome,[2],inactive
same,max response,[3],9.31%
Cc1cc(-c2cc(O)ccc2Cl)cc2nnc(Nc3ccc(OCCN4CCCC4)cc3)nc12,Potency,[1],3.26 µM (active)
same,Potency,[3],4.61 µM (active)
CC1=C(C(=O)O[C@@H]2O[C@H](COC3OCC(O)C(O)C3O)[C@@H](O)[C@H](O)[C@H]2O)C(C)(C)CCC1 (stereo not given in full),max response,[1],-9.72%
same,max response,[3],-5.04%
C=C1C(=O)O[C@@H]2C/C(C)=C\C(=O)/C=C(\C)[C@@H](OC(=O)/C(C)=C\C)[C@H](O)[C@@H]12,Potency,[1],1.61 µM (active)
same,Potency,[3],11.4 µM (active)
O=C(c1ccc(/C=C/c2n[nH]c3ccccc23)cc1)N1CCNCC1,Potency,[1],20.6 µM (active)
same,Potency,[3],5.8 µM (active)
Cc1c[nH]c2nccc(Oc3c(F)cc(Nc4cc(Cl)nc(N)n4)cc3F)c12,Potency,[1],5.8 µM (active)
same,Potency,[3],1.46 µM (active)
NC(=O)c1cccc2cn(-c3ccc(C4CCCNC4)cc3)nc12 (stereo not given),Potency,[1],7.31 µM (active)
same,max response,[3],-7.35%
COc1ncc(Nc2ncc([C@@H](C)N3CCN(S(C)(=O)=O)CC3)cc2-c2nc(C)nc(N)n2)cc1F,Potency,[1],0.259 µM (active)
same,Potency,[2],0.058 µM (active)
same,Potency,[3],9.2 µM (active)
Nc1nc(Nc2ccc(S(N)(=O)=O)cc2)n(C(=S)Nc2c(F)cccc2F)n1,Potency,[1],8.2 µM (active)
same,Potency,[3],1.3 µM (active)
Cc1[nH]c2ccccc2c1C1=C(NCCc2ccc(F)cc2)C(=O)N(C)C1=O,max response,[1],-22.2%
same,Potency,[2],8.2 µM (active)
same,max response,[3],-15.2%
